# According to PubChem BioAssay (NCI):
# Compounds without any hit were thinned out: in the full panel of roughly 83,000, 20% have a hit.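 Negative percent growth values reflect cell death: -40 means 40% of the cells present at the start died, and -100 means all died.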 Unmarked numbers belong to inactive results. Calls of active or inactive are those of the source. How the source made its calls: active means growth percent below 10; inactive means the rest.
# Assays:
# Experiment in all cases: NCI-60 one-dose screen, 48 h (100 = growth as untreated, 0 = no growth, -100 = all killed)
# Conditions in all cases: 10 µM unless noted
# [1] = test system: SK-MEL-2 melanoma
# [2] = test system: EKVX NSCLC
# [3] = test system: SN12C renal
# [4] = test system: UO-31 renal
# [5] = test system: TK-10 renal
# [6] = test system: ACHN renal
# [7] = test system: CAKI-1 renal
# [8] = test system: A498 renal
# [9] = test system: CCRF-CEM leukemia
# [10] = test system: MOLT-4 leukemia
# [11] = test system: RPMI-8226 leukemia
# [12] = test system: OVCAR-8 ovarian
# [13] = test system: OVCAR-5 ovarian
# [14] = test system: OVCAR-4 ovarian
# [15] = test system: SK-OV-3 ovarian
# [16] = test system: IGROV1 ovarian
# [17] = test system: OVCAR-3 ovarian
# [18] = test system: HS 578T breast
# [19] = test system: NCI/ADR-RES ovarian
# [20] = test system: SR leukemia
SMILES,growth [1],growth [2] [%],growth [3],growth [4],growth [5],growth [6],growth [7],growth [8],growth [9],growth [10],growth [11],growth [12],growth [13],growth [14] [%],growth [15],growth [16],growth [17],growth [18],growth [19],growth [20] [%]
COc1ccc(-c2nn(-c3ccccc3)cc2/C=C2\SC(=O)NC2=O)cc1,100%,85.2,90.8%,80%,99.7%,96%,83.2%,72%,91.9%,96.4%,78.7%,101%,99.4%,89.5,93.3%,103%,110%,106%,106%,–
CC(C)CC(CC1=CCC2CC1C2(C)C)C1=C(O)C(C)(C)C(=O)C(C)(C)C1=O (configuration not stated),-18.2% (active),20,3.56% (active),8.44% (active),15.6%,3.98% (active),6.44% (active),-17.9% (active),1.78% (active),-24% (active),-26.4% (active),5.12% (active),22.7%,32.5,-12.6% (active),39%,16.2%,6.67% (active),7.18% (active),–
NCCN1CCN(c2nccc(-c3ccc4ccccc4c3)n2)CC1,76.9%,75.6,52.1%,12.4%,73.9%,46.5%,45.3%,61.6%,18%,22.1%,5.16% (active),71.3%,73.8%,78.7,88.6%,51.2%,73.8%,63.9%,69.4%,–
NC(N)=Nc1ccc(S(=O)(=O)O)cc1,107%,110,90.8%,94.6%,108%,93%,115%,97.8%,108%,85.2%,101%,107%,99.7%,95.5,96.7%,121%,129%,105%,93.6%,–
Oc1ccc(Nc2nccc(-c3ccc4ccccc4c3)n2)cc1,9.62% (active),58.1,32.4%,29%,49.4%,42.8%,27.2%,21.8%,9.76% (active),14.8%,18.3%,31.6%,66.9%,65.5,57.4%,36.3%,34.3%,42.8%,14.7%,–
CN(C)c1ccc(C2Nc3ccccc3-n3cccc32)cc1 (configuration not stated),118%,87.8,89.5%,64.2%,55.7%,86.6%,83.3%,113%,109%,104%,80.2%,94.5%,72%,87.1,104%,55%,92.8%,95.5%,105%,–
CN(C)CCOc1ccc(-c2nc3ccc(-c4nc5ccc(N6CCN(C)CC6)cc5[nH]4)cc3[nH]2)cc1,25.7%,83.6,63.5%,103%,90.7%,111%,89.6%,35.3%,85.4%,92%,35.5%,63.6%,83%,68,69.5%,90%,94.9%,76.4%,108%,–
CC[C@H](Nc1nc(N)nc(C)c1C#N)c1nc2cccc(NCc3ccc(C(=O)NO)cc3)c2c(=O)n1-c1ccccc1,27.8%,35.6,11.4%,4.77% (active),1.89% (active),4.61% (active),13.2%,-38.6% (active),0.318% (active),0.225% (active),4.78% (active),-25.7% (active),16.8%,15.5,-12% (active),-50.5% (active),0.5% (active),-8.46% (active),74.7%,–
CCCCCCCCCCCCCCCCCCSC1=CC(=O)C(OC)=C(OC)C1=O,96.5%,91.3,80.9%,76.6%,91.6%,93.1%,96.3%,97.1%,91.9%,91.9%,40.8%,86.2%,94.3%,109,95.7%,106%,98.2%,90.9%,91.7%,–
COc1ccc(C(=O)/C=C/c2c[n+](=O)c3ccc(F)cc3n2[O-])cc1,112%,92,96.2%,87.8%,106%,102%,95.2%,109%,95.9%,107%,109%,83.5%,97.2%,106,106%,133%,102%,102%,101%,–
CS(=O)(=O)c1c(Nc2ccccc2)n[nH]c1N,113%,116,95%,96.4%,90.2%,102%,105%,115%,91.1%,98.6%,97.8%,105%,102%,117,103%,112%,121%,118%,104%,–
COC(=O)[C@H](C(C)C)n1c(=O)c2cc(OC)c(OC)cc2c2cnc3[nH]ccc3c21,89.7%,47.5,43.5%,22%,51.1%,34%,30.5%,-40.3% (active),39%,1.15% (active),55%,65.1%,39.9%,85,26.5%,3.08% (active),48.8%,12.6%,56.4%,–
O=C(Cn1cc(CN2C(=O)c3ccccc3S2(=O)=O)nn1)Nc1ccc([N+](=O)[O-])cc1Cl,91.9%,103,94.3%,82.7%,112%,95.3%,91.8%,103%,93.4%,96.5%,107%,95.3%,113%,115,73.5%,103%,105%,92.9%,89.3%,–
CC[C@H](Nc1cc(C)nc(N)n1)c1nc2cccc(NCc3ccc(C(=O)NO)cc3)c2c(=O)n1-c1ccccc1,33.1%,64.3,29%,80.1%,32.1%,79.9%,71.8%,-3.63% (active),-11% (active),-9.86% (active),-17.9% (active),17.7%,32.3%,49.3,29.8%,-4.45% (active),16.4%,32.1%,90.6%,–
CN1CCN(c2ccc3nc(-c4ccc5nc(-c6ccc(OCCC(C)(C)C)cc6)[nH]c5c4)[nH]c3c2)CC1,5.57% (active),52.8,75.4%,85.3%,89.9%,64.4%,65.4%,88.6%,-50% (active),-41.2% (active),-50.1% (active),-48.9% (active),-2.35% (active),81.2,88.8%,77.7%,-83.6% (active),52.1%,88%,–
CN1C2CCC1/C(=C\c1ccc(Cl)cc1)C1=C2[C@@H](c2ccc(Cl)cc2)C(C#N)=C(N)O1 (some centres not stated),84.6%,75.7,94%,65.6%,97%,93.9%,76%,80%,77.2%,57.6%,62.6%,93.3%,84.5%,75.6,94.8%,79.1%,92.5%,95.1%,95.8%,–

SMILES,growth [1],growth [2] [%],growth [3],growth [4],growth [5],growth [6],growth [7],growth [8],growth [9],growth [10],growth [11],growth [12],growth [13],growth [14] [%],growth [15],growth [16],growth [17],growth [18],growth [19],growth [20] [%]
O=C(/C=C/c1cc2ccccc2[nH]c1=O)/C=C/c1cc2ccccc2[nH]c1=O,54%,47.3,23.8%,-83.8% (active),-14.8% (active),-11.2% (active),31.9%,30.4%,17.8%,31.6%,-16.8% (active),4.07% (active),15.6%,38.3,8.82% (active),-23.6% (active),-58% (active),19.9%,57.2%,–
NC(=S)N/N=C/c1cc(-c2cccc(N)c2)ccn1,45.5%,37.8,16.7%,12.4%,46.6%,7.92% (active),-9.57% (active),37.3%,6.08% (active),7.42% (active),12.2%,21.6%,46.1%,47.3,27.5%,16%,40.8%,38.1%,21.2%,–
CN(C)C(=O)c1cc2cnc(Nc3ccc(-c4csc5c(=O)cc(N6CCNCC6)oc45)cc3)nc2n1C1CCCC1,33.6%,40.2,24.2%,-10% (active),26.6%,16%,43.2%,-7.2% (active),1.39% (active),4.52% (active),-22.9% (active),20.7%,22.9%,29.7,32.2%,15.6%,20.6%,11.4%,77.5%,–
C=C1CCC2C3(C)COC(c4ccc(SC)cc4)OC3CCC2(C)C1C/C=C1/C(=O)OCC1O (configuration not stated),64.8%,56.1,65.6%,60.7%,101%,74.2%,75.3%,96.7%,2.76% (active),5.06% (active),11.6%,34.9%,79.1%,59.1,96.3%,99.2%,71.4%,102%,49.8%,–
Oc1cccc(Nc2nccc(-c3ccc4ccccc4c3)n2)c1,14.5%,50.5,33.8%,34%,62%,37.6%,24%,71.2%,6.6% (active),23.5%,9.15% (active),29.4%,58.4%,86.5,27.2%,41.7%,14.7%,13%,19.9%,–
Cc1nc2nc(N)nc(N)c2nc1C,86.5%,97.9,93.1%,78.6%,95.4%,96.3%,92.3%,100%,98.5%,118%,100%,96.2%,93.6%,96.4,103%,108%,98%,99.6%,102%,–
C=C1CCC2C3(C)COC(c4cccc(Cl)c4)OC3CCC2(C)C1/C=C/C1=CCOC1=O (configuration not stated),85.6%,35.2,87.2%,38.8%,88.3%,71.5%,70.6%,64.5%,48.4%,33.2%,51.8%,71.5%,84.3%,53.7,78.1%,88.9%,76.9%,96.1%,44%,–
CSc1nc(NCCO)c(C#N)c(-c2cccc(N)c2)n1,108%,81.4,94.7%,74.6%,145%,92.3%,80.3%,83.7%,94.9%,95.6%,99.7%,98.8%,96.2%,96.4,93%,92%,113%,96.5%,99.8%,–
Nc1cc(-c2nc3sccn3c2-c2ccnc(NCCCNS(=O)(=O)c3ccc(F)cc3)n2)ccc1F,60.4%,58.3,48.9%,30.7%,98.3%,32.5%,29.7%,54.3%,21.2%,34%,23%,46.5%,61%,55.2,73.6%,39.9%,79.4%,77.4%,47.7%,–
CC(C)c1c(C(=O)Nc2ccccc2)c(-c2ccccc2)c(-c2ccc(F)cc2)n1CC[C@@H]1CC=CC(=O)O1,-55.9% (active),34.4,-15.5% (active),-75.9% (active),28.5%,-27.8% (active),4.73% (active),73.7%,-29.1% (active),-33.2% (active),-25.9% (active),-19.9% (active),57.1%,19.8,31.6%,-27.5% (active),-73.3% (active),18.1%,-1.87% (active),–
COc1ccc(C(=O)/C=C/c2cc3ccccc3[nH]c2=O)cc1,55.1%,79,45%,24.9%,24.7%,57.9%,42.8%,47.4%,19.5%,32.5%,15.3%,20.4%,52.2%,58.6,53%,50.5%,-19% (active),53.6%,-5.27% (active),–
COc1ccc(-c2cc(NC(=O)Nc3ccc(O)cc3)no2)cc1,102%,77.2,74.8%,41.9%,96.9%,55.4%,31.2%,30.9%,31%,19.2%,82.1%,90.1%,82.9%,76.7,111%,68.2%,87.4%,89.3%,67.8%,–
O=C(/C=C/c1ccc(Cl)cc1)c1ccc(O)c(CN2CCN(c3cc4c(cc3F)c(=O)c(C(=O)O)cn4C3CC3)CC2)c1,68.6%,62.4,26.8%,33.4%,73.8%,32.5%,45.5%,39.9%,43.9%,66%,16.5%,27.4%,77.5%,89.2,73.8%,51.6%,73.9%,47%,65.7%,–
COCCOc1ccc(-c2nc3ccc(-c4nc5ccc(N6CCN(C)CC6)cc5[nH]4)cc3[nH]2)cc1,-76.2% (active),67.9,18.8%,79.2%,66.4%,80.8%,68.6%,-37.8% (active),-2.49% (active),0.928% (active),–,-39% (active),45.3%,14.1,7.92% (active),28.3%,2.47% (active),-3.7% (active),100%,–
CCC(c1ccccc1)C(CC)c1ccc(O)c(O)c1 (configuration not stated),94.3%,107,91.9%,74.2%,106%,95.9%,101%,110%,–,73.8%,102%,102%,115%,82.4,112%,96.5%,86%,87.1%,96.1%,55.3
CCN(CC)C12CCCCC1(C)C(C#N)(C#N)C(C#N)=C(N)O2 (configuration not stated),112%,89.3,97.5%,82.7%,93.2%,106%,91.8%,122%,–,108%,125%,93.4%,101%,100,110%,111%,98.3%,120%,101%,92.7
